In PubChem BioAssay (NCI):
The panel holds about 83,000 compounds, 20% with a hit somewhere; the sample as a whole holds those more often.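 A percent growth of 40 corresponds to 60% growth inhibition; 0 means no net growth; -100 means all cells died. Active threshold: below 10.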 Active and inactive are the calls of the source.

Tests used:
Test in all cases: NCI-60 one-dose screen, 48 h (100 = growth as untreated, 0 = no growth, -100 = all killed)
Details in all cases: 10 µM unless noted
DU-145 prostate = test system: DU-145 prostate
K-562 leukemia = test system: K-562 leukemia
MALME-3M melanoma = test system: MALME-3M melanoma
MDA-MB-231 breast = test system: MDA-MB-231 breast
RXF 393 renal = test system: RXF 393 renal
SF-268 CNS = test system: SF-268 CNS
SF-295 CNS = test system: SF-295 CNS
SF-539 CNS = test system: SF-539 CNS
UACC-257 melanoma = test system: UACC-257 melanoma
M14 melanoma = test system: M14 melanoma

Measured: growth

COc1cc(/C=N/NC(=O)c2cnn3c2NC(c2ccccc2)C3)ccc1OCc1ccccc1 (stereo not given)
inactive: SF-268 CNS 19.6% | UACC-257 melanoma 18.5% | M14 melanoma 14.8%
active: DU-145 prostate 6.15% | K-562 leukemia 3.64% | MALME-3M melanoma -20.5% | MDA-MB-231 breast 5.81% | RXF 393 renal -4.25% | SF-295 CNS -48.3% | SF-539 CNS -52.6%

O=C(Cc1ccc(/C=C/C(=O)c2ncc[nH]2)cc1)Nc1ccc(Cl)cc1
inactive: DU-145 prostate 18.4% | MALME-3M melanoma 89.3% | MDA-MB-231 breast 22.3% | RXF 393 renal 49.7% | SF-268 CNS 12% | UACC-257 melanoma 78.7% | M14 melanoma 63.6%
active: K-562 leukemia 8.02% | SF-295 CNS 8.31% | SF-539 CNS -23.1%

COc1cc(/C(C)=C(\c2ccc(Cl)cc2)c2ccc(OCCN3CCCC3)cc2)ccc1F
inactive: DU-145 prostate 69.4% | MDA-MB-231 breast 56.4% | RXF 393 renal 69.3% | SF-268 CNS 76.6% | SF-295 CNS 75.2% | SF-539 CNS 73.3% | M14 melanoma 18.2%
active: K-562 leukemia 3.65% | MALME-3M melanoma -2.59% | UACC-257 melanoma 3.02%

N#Cc1c(NCc2ccccc2I)sc2c1CCCCC2
inactive: DU-145 prostate 102% | K-562 leukemia 95.3% | MALME-3M melanoma 87.5% | MDA-MB-231 breast 85.4% | RXF 393 renal 93.6% | SF-268 CNS 93.7% | SF-295 CNS 97.3% | SF-539 CNS 97.3% | UACC-257 melanoma 93.7% | M14 melanoma 97.3%

Nc1nc(Nc2ccccc2SSc2ccccc2Nc2nc(N)nc(-c3cccs3)n2)nc(-c2ccsc2)n1
inactive: DU-145 prostate 95.1% | K-562 leukemia 80.9% | MALME-3M melanoma 106% | MDA-MB-231 breast 75.8% | RXF 393 renal 109% | SF-268 CNS 79.6% | SF-539 CNS 105% | UACC-257 melanoma 101% | M14 melanoma 96.5%
active: SF-295 CNS -53.4%

C=C(C)[C@@H]1CC[C@]2(C(=O)N3CCN(C)CC3)CC[C@]3(C)[C@H](CC[C@@H]4[C@@]5(C)C/C(=C/c6cccnc6)C(=O)C(C)(C)[C@@H]5CC[C@]43C)[C@@H]12
inactive: DU-145 prostate 74% | K-562 leukemia 21.9% | MALME-3M melanoma 71.4% | MDA-MB-231 breast 74.9% | RXF 393 renal 52.2% | SF-268 CNS 72.7% | SF-295 CNS 87.3% | SF-539 CNS 74.5% | UACC-257 melanoma 66.6% | M14 melanoma 69.5%

COc1c(Cl)c2c(c(OC)c1OC)-c1ccc(SC)c(=O)cc1[C@@H](NC(=O)OCC(F)(F)F)CC2
inactive: MALME-3M melanoma 34.9% | RXF 393 renal 18.7% | SF-268 CNS 27.2% | SF-295 CNS 15% | UACC-257 melanoma 70.5%
active: DU-145 prostate -6.54% | K-562 leukemia 7.39% | MDA-MB-231 breast -1.03% | SF-539 CNS -19% | M14 melanoma 0.43%

CCCCC[n+]1ccc(SCC(=O)N(C)c2ccc(Oc3ccccc3)cc2)c2ccccc21
inactive: DU-145 prostate 112% | K-562 leukemia 25.4% | MALME-3M melanoma 84.8% | MDA-MB-231 breast 110% | RXF 393 renal 115% | SF-268 CNS 116% | SF-295 CNS 91.4% | SF-539 CNS 107% | UACC-257 melanoma 96.2% | M14 melanoma 102%

N#Cc1c(NC(=O)NCc2ccccc2)sc2c1CCCC2
active: RXF 393 renal 0.0173% | SF-539 CNS -1.85%
inactive: DU-145 prostate 10.1% | K-562 leukemia 14% | MALME-3M melanoma 47.5% | MDA-MB-231 breast 18.8% | SF-268 CNS 46.9% | SF-295 CNS 21% | UACC-257 melanoma 68% | M14 melanoma 10.6%

C/C(=N\NC(=O)CSc1nc2ccccc2c(=O)n1CCc1ccc(S(N)(=O)=O)cc1)c1ccccn1
inactive: DU-145 prostate 44.1% | K-562 leukemia 25.2% | MALME-3M melanoma 36.5% | MDA-MB-231 breast 27.4% | RXF 393 renal 52.8% | SF-268 CNS 34.3% | SF-295 CNS 13.4% | SF-539 CNS 29.8% | UACC-257 melanoma 45.9% | M14 melanoma 17.6%

Cc1c(C(=O)NCCC(=O)NO)sc2ncnc(Nc3ccc(NC(=O)Nc4cccc(C(F)(F)F)c4)cc3)c12
inactive: DU-145 prostate 105% | K-562 leukemia 104% | MALME-3M melanoma 112% | MDA-MB-231 breast 105% | RXF 393 renal 104% | SF-268 CNS 93.4% | SF-295 CNS 91.8% | SF-539 CNS 79% | UACC-257 melanoma 108% | M14 melanoma 107%

CCNC(=O)Oc1ccc(/C(=C(\C)c2ccccc2)c2ccc(OCCN(CC)CC)cc2)cc1
inactive: DU-145 prostate 95.4% | K-562 leukemia 18.9% | MALME-3M melanoma 81.1% | MDA-MB-231 breast 87.2% | RXF 393 renal 70.6% | SF-268 CNS 80.1% | SF-295 CNS 43.5% | SF-539 CNS 60.9% | M14 melanoma 39.7%
active: UACC-257 melanoma -0.741%

N#Cc1cccc(-c2ccc3c(c2)NC(=O)/C3=C\c2ccc[nH]2)c1
inactive: DU-145 prostate 92.8% | K-562 leukemia 18.8% | MALME-3M melanoma 51.6% | MDA-MB-231 breast 33.5% | RXF 393 renal 73.3% | SF-268 CNS 95.6% | SF-295 CNS 78.7% | SF-539 CNS 71.8% | UACC-257 melanoma 67.6% | M14 melanoma 56.4%

CCNC(=O)Oc1ccc(/C(=C(\C)c2ccccc2)c2ccc(OCCN3CCCCC3)cc2)cc1
inactive: DU-145 prostate 84.1% | MALME-3M melanoma 46.6% | MDA-MB-231 breast 70.7% | RXF 393 renal 59.3% | SF-268 CNS 68.1% | SF-295 CNS 29.7% | SF-539 CNS 24.3%
active: K-562 leukemia 6.5% | UACC-257 melanoma -26.4% | M14 melanoma -2.47%
